Assay results taken from PubChem BioAssay (NCI).
Compounds without any hit were thinned out: in the full panel of roughly 83,000, 20% have a hit.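 Single-concentration screen, 48 h exposure, 96-well plates. Endpoint: percent growth. Below 10 = active.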 Values without a mark were called inactive. The source made the active and inactive calls.

Legend:
Assay in all cases: NCI-60 one-dose screen, 48 h (100 = growth as untreated, 0 = no growth, -100 = all killed)
Conditions in all cases: 10 µM unless noted
[1] = system: NCI-H23 lung
[2] = system: NCI-H226 lung
[3] = system: NCI-H322M lung
[4] = system: HOP-62 NSCLC
[5] = system: NCI-H460 lung
[6] = system: HOP-92 NSCLC
[7] = system: NCI-H522 lung
[8] = system: A549/ATCC NSCLC
[9] = system: 786-0 renal
[10] = system: COLO 205 colon

Row | Structure (SMILES) | growth [1] | growth [2] | growth [3] | growth [4] | growth [5] | growth [6] | growth [7] | growth [8] | growth [9] | growth [10]
1 | Cn1ccnc1C(=O)/C=C/c1ccc(CC(=O)Nc2ccc(C(F)(F)F)cc2)cc1 | 19.4% | 48.5% | 6.96% (active) | -33.7% (active) | -0.126% (active) | 38.3% | -3.98% (active) | 6.44% (active) | 1.74% (active) | 5.87% (active)
2 | Cc1ccc(NC(=O)NC(=O)CSc2nc3ccccc3nc2C)cc1 | 42.6% | 59.4% | 95.1% | 45% | 64.9% | 36.1% | 40.8% | 70.2% | -16.3% (active) | 81.1%
3 | CCC1(/C=N/NC(N)=S)NC(=O)NC1=O (centres undefined) | 99.2% | 96.6% | 106% | 78.8% | 109% | 95.5% | 83.2% | 62.5% | 105% | 111%
4 | OCCNC(=S)Nc1ccc(-c2nc(N3C[C@H]4CC[C@@H](C3)O4)c3cccn3n2)cc1 | 17.4% | 0.203% (active) | 19.3% | -14.3% (active) | 11% | -21.2% (active) | 13.3% | -1.6% (active) | 1.86% (active) | -8.64% (active)
5 | CCN(CC)CCOc1ccc(/C(=C(\C)c2ccc(Cl)cc2)c2ccc(Cl)cc2)cc1 | 60.7% | 102% | 87.3% | 95.2% | 36.4% | 80.5% | 81.7% | 45.2% | 60.2% | 8.85% (active)
6 | CC(=O)C(C(C)=O)C(c1ccccc1)C(C(C)=O)C(C)=O | 98.6% | 90.9% | 99.7% | 98.4% | 105% | 97.5% | 91.7% | 89.3% | 97.2% | 104%
7 | CC(C)CC(=O)Nc1n[nH]c2c1CN(C(=O)C1CCN(C)CC1)C2(C)C | 0.542% (active) | 7.08% (active) | 24.4% | -14.3% (active) | 7.12% (active) | -3.08% (active) | -27.9% (active) | 7.25% (active) | 3.99% (active) | -76.4% (active)
8 | O=C1CCC(=O)CC1 | 103% | 101% | 110% | 102% | 104% | 87.4% | 91.2% | 91.4% | 104% | 115%
9 | C=CC[n+]1c(/C=C/C=C2\N(C)c3ccccc3C2(C)C)sc2ccc(OC)cc21 | 11.6% | 10.8% | 26.2% | 14.4% | 7.84% (active) | -4.42% (active) | 3.52% (active) | 16.6% | 26.8% | -37.4% (active)
10 | CC(=O)NCC(=O)N1[C@@H]2CC[C@H]1c1ccc(Nc3ncc(C(F)(F)F)c(NC4CCC4)n3)cc12 | 27.9% [2.5 µM] | 42.8% [2.5 µM] | 14.2% [2.5 µM] | 23% [2.5 µM] | 16.3% [2.5 µM] | -1.13% [2.5 µM] (active) | 46.1% [2.5 µM] | 34% [2.5 µM] | 42.4% [2.5 µM] | -22.6% [2.5 µM] (active)
11 | CCCCN1CCCC[C@@H]1C(=O)N[C@H](C(=O)N(C)[C@H](CCc1nc(C(=O)N[C@@H](Cc2ccccc2)C[C@H](C)C(=O)OC)cs1)C(C)C)C(C)C | 59.7% | 80.6% | 75.6% | 80.8% | 94.6% | 18.8% | 49.6% | 81.8% | 77.4% | 63.5%
12 | COc1cc2c3c(c1)nc(C)n3CCC2 | 98.4% | 91.1% | 108% | 90.7% | 104% | 94.9% | 93.4% | 82% | 98.1% | 107%
13 | COc1ccc(-c2ccc3ncc4c(c3c2)n(-c2ccc(N3CCNCC3)c(C(F)(F)F)c2)c(=O)n4C)cn1 | -71.6% (active) | -66.4% (active) | -89.6% (active) | -72% (active) | -82.9% (active) | -83.2% (active) | -61.7% (active) | -83.2% (active) | -81.1% (active) | -73.9% (active)
14 | Cc1ccc2oc(=O)cc(-c3cc(-c4cc5ccccc5oc4=O)nc(N)c3C#N)c2c1 | 62.7% | 93.3% | 72.8% | 35.9% | 27% | 40.1% | 87.6% | 54.8% | 15.6% | 80.2%
15 | COC1CCC(N2C(=O)CNc3ncc(-c4ccc(C(C)(C)O)nc4)nc32)CC1 (centres undefined) | 15.8% | 8.08% (active) | -5.65% (active) | 5.54% (active) | 12.4% | -12% (active) | -10.3% (active) | 2.75% (active) | 6.56% (active) | -7.31% (active)
16 | C[C@@]1(C(=O)Nc2ccc(F)nc2)CCCN1c1nc(Nc2cc(C3CC3)[nH]n2)c2cccn2n1 | 20.5% | 30.1% | 15.3% | 11.3% | 14.5% | -45.5% (active) | 40.9% | 21.9% | 5.48% (active) | -49.3% (active)
17 | Nc1c(C(=O)c2ccccc2)sc2nc(-c3cccs3)cc(-c3cccs3)c12 | 67% | 80.6% | 80.8% | 59.6% | 14.2% | 69.2% | -20.7% (active) | 36.2% | 47.6% | 35.9%
18 | O=CC(OC(=O)c1ccccc1)C(OC(=O)c1ccccc1)C(COC(c1ccccc1)(c1ccccc1)c1ccccc1)OC(=O)c1ccccc1 (centres undefined) | 51.3% | 76.4% | 97.1% | 99.8% | 89.2% | -54.6% (active) | 40.4% | 97.5% |  | 57.2%
19 | Cc1ncc(-c2ccnc(Nc3ccc(S(C)(=O)=O)cc3)n2)n1C(C)C | -33.8% (active) | 6.32% (active) | -10.8% (active) | -14% (active) | -17.2% (active) | -4.8% (active) | -24.9% (active) | 1.7% (active) | 4.84% (active) | -27.4% (active)
20 | c1cn2cc(-c3ccc4cn[nH]c4c3)nc(Nc3ccc(N4CCOCC4)cc3)c2n1 | 64.8% | 20.8% | 70% | 9.23% (active) | 41.7% | 39.2% | 24.4% | 45% | 59.2% | 61.3%
21 | COc1cc(N2CCC(N(C)C)CC2)ccc1Nc1ncc(Cl)c(Nc2ccccc2P(C)(C)=O)n1 | 5.53% (active) | -44.3% (active) | -9.57% (active) | -4.93% (active) | 7% (active) | -60.2% (active) | -39.4% (active) | -35.8% (active) | -20.6% (active) | -62.7% (active)
22 | Cn1cc(-c2ncnc3ccc(-c4cnc(Cl)c(NS(C)(=O)=O)c4)cc23)c2ccccc21 | 29.7% | 16.4% | 0.878% (active) | 16.2% | 8.88% (active) | -8.63% (active) | 17% | 6.57% (active) | 12% | 16.4%
23 | Cc1cccc(Cl)c1NC(=O)c1cnc(Nc2cc(N3CCOCC3)cc(S(C)(=O)=O)c2)s1 | 81.5% | 66% | -6.54% (active) | 11.8% | 71.4% | -55.1% (active) | 7.33% (active) | -0.245% (active) | 11.6% | -6.99% (active)
24 | CCCc1cc2cc(-n3nc(C)c4c3CC(C)(C)CC4=O)cc(NC3CCC(O)CC3)c2c(=O)[nH]1 (centres undefined) | 29.8% | 33.8% | 58.2% | 28.5% | 17.6% | -25.7% (active) | 40.8% | 21% | 26.1% | -10.1% (active)
25 | CN(C)CCn1c(=O)c2c3cc4c(cc3n(CCN(C)C)c2c2ccc(Cl)cc21)OCO4 | 36.9% | 55% | 49.1% | 26.3% | 12.7% | 65.9% | 44.5% | 31.7% | 61.1% | 27%
